EZH2 inh = inhibitors of human EZH2/PRC2 methyltransferase. AID 651548. Q15910. inhibition, % at 12.5 µM. PRC2 H3K27 methylation, DELFIA TRF, 1 h. actives 0.35% (n = 57,000);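 active = mean inhibition of replicates at least 50% and every single replicate also reaching 50%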;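 also: dimethyl H3K27 on biotinylated H3 21-44 peptide detected by antibody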
Of the large screens only hits and unclear results are named; the others gave an inactive call. Shown is part of a subset that was picked to be rich in hits.

C[C@@H]1CN([C@H](C)CO)S(=O)(=O)c2ccc(C#CCN(C)C)cc2O[C@H]1CN(C)S(C)(=O)=O	none
C[C@H]1CN([C@@H](C)CO)S(=O)(=O)c2ccc(C3=CCCCC3)cc2O[C@@H]1CN(C)C(=O)C1CCOCC1	none
CCCN1C[C@H](C)[C@H](OC)CN(C)C(=O)c2ccc(NC(=O)C3CC3)cc2OC[C@H]1C	none
COc1ccc(NC(=O)N(C)C[C@@H]2Oc3c(NC(=O)NC(C)C)cccc3C(=O)N([C@@H](C)CO)C[C@@H]2C)cc1	none
O=c1c(-c2ccc(O)cc2)coc2cc(OC3OC(CO)C(O)C(O)C3O)cc(O)c12 (configuration not stated)	none
CO[C@@H]1CN(C)C(=O)c2cc(NC(=O)c3ccccc3)ccc2OC[C@@H](C)N(C(=O)CN(C)C)C[C@@H]1C	none
C[C@H](NC(=O)N(C)C[C@@H]1OCc2ccccc2-c2ccccc2C(=O)N([C@H](C)CO)C[C@H]1C)c1ccccc1	none
O=C(Nc1ccc(F)cc1)N[C@@H]1CC[C@H](CCn2cc(-c3ccc(F)cc3)nn2)O[C@H]1CO	none
COC(=O)c1cc(=O)n2ccccc2c1C#N	none
COc1ccc([Si](C)(C)[C@@H]2[C@@H](CCO)O[C@]3(C(=O)N(c4ccccc4)c4ccccc43)[C@H]2C)cc1	EZH2 inh 50.7
C[C@@H]1CN([C@H](C)CO)S(=O)(=O)c2ccc(/C=C/c3ccccc3)cc2O[C@H]1CN(C)Cc1ccccc1	none
O=C(CSc1nc2ccccc2s1)Nc1ccc(Cl)cc1	none
O=c1c(OC2OC(CO)C(O)C(O)C2OC2OC(CO)C(O)C(O)C2O)c(-c2ccc(O)cc2)oc2cc(O)cc(O)c12 (configuration not stated)	EZH2 inh 87
C=CCNC(=O)[C@@H]1[C@H]2C(=O)O[C@H](c3ccccc3)[C@H](c3ccccc3)N2[C@H](c2ccccc2OCCO)[C@@]12C(=O)Nc1ccc(C#Cc3ccc(OC)cc3)cc12	none
CCOC(=O)c1c(NC(=O)CSc2nc3ccccc3c(=O)[nH]2)sc2c1CCCC2	EZH2 inh 75.6
COCC(=O)N1C[C@@H](C)[C@@H](OC)CN(C)C(=O)c2cc(NC(=O)Nc3ccccc3)ccc2OC[C@H]1C	none
C[C@@H]1O[C@@H](Oc2cc(O)c3c(=O)c(O[C@@H]4O[C@@H](C)[C@H](O)[C@@H](O[C@@H]5OC[C@@H](O)[C@H](O)[C@H]5O)[C@H]4O[C@@H]4O[C@H](CO)[C@@H](O)[C@H](O)[C@H]4O)c(-c4ccc(O)cc4)oc3c2)[C@H](O)[C@H](O)[C@H]1O	none
COc1ccc(C#Cc2ccc3c(c2)[C@]2(C(=O)N3)[C@H](c3ccccc3OCCO)N3[C@H](c4ccccc4)[C@H](c4ccccc4)OC(=O)[C@H]3[C@@H]2C(=O)O)cc1	EZH2 inh 59
C[C@H](CO)N1C[C@H](C)[C@@H](CN(C)S(=O)(=O)c2ccc(F)cc2)Oc2cc(C#Cc3ccc(F)cc3)ccc2S1(=O)=O	none

High-throughput results: PubChem, Broad Institute
